High-throughput results as filed in PubChem.
In the library only some 5.8% were active in any assay of this set; here they are far more common.
PINK1 expr mod: PINK1 expression modulation; PINK1 immunofluorescence, high-content cytometry, 24 h; Potency, µM (titrated, usually from 76.6 µM), usual class: activators; 410,000 compounds, 0.2% hits; AID 624263; active means well fitted activation curve with a large enough effect; inconclusive means small, poorly fitted or top-dose-only effect; cell line not stated here; further: nearly all actives have a fitted effect of over 65% in size
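A stable cell line was treated with compounds at 5 concentrations for 24 hours, with CCCP as control. PINK1 levels and mitochondrial localization were measured by immunofluorescence with mitochondrial, cell and nuclear markers after fixation, read by laser-scanning cytometry.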
ALOX12 inh: inhibitors of human 12S-lipoxygenase ALOX12; P18054; purified 12hLO, xylenol orange hydroperoxide absorbance; Potency, µM (top dose mostly 108 µM), most hits filed as inhibitors; 580,000 compounds, 1.1% hits; AID 1671190
Target sequence (P18054 whole entry, looked up): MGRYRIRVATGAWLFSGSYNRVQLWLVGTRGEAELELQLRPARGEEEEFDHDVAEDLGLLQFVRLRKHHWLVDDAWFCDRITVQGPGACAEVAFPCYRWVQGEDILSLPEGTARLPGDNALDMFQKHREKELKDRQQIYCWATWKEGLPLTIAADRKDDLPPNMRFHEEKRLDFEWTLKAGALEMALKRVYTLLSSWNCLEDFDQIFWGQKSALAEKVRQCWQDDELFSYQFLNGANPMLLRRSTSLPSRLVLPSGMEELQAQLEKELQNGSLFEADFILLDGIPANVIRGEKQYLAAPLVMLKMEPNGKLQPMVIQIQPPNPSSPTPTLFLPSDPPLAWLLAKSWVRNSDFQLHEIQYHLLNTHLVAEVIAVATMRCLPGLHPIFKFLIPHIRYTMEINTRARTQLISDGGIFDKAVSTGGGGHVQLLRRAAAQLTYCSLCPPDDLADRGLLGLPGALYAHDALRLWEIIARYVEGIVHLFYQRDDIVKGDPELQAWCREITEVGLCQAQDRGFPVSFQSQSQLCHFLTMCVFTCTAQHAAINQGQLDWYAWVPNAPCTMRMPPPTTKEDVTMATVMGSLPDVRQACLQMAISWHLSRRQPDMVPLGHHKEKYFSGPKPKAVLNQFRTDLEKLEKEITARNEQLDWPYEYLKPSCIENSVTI
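Purified human 12hLO (150 nM final) in 25 mM Hepes, 0.01% Triton X-100, pH 7.0 was preincubated 15 min at room temperature with compound. Then 40 uM arachidonic acid was added, 30 min. Hydroperoxide was read by Fe-XO absorbance ratio 573/405 nm.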
KB-V1 cytotox: kills drug-selected multidrug resistant KB-V1 cells | AID 1347076 | Potency, µM (doses to about 46.1 µM), most hits filed as cytotoxic | KB-V1 MDR cells viability, CellTiter-Glo, 72 h | 400,000 compounds, 3.4% hits; further: nearly all actives have a fitted effect of over 60% in size
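In this primary screen, KB-V1 cells overexpressing P-gp are incubated with library compounds (lowest to highest concentration) for 72 h at 37 degrees C before a luminescent ATP viability read.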
MCF10A rerep: DNA re-replication induction in MCF 10a cells | MCF 10A DNA re-replication, Hoechst nuclear intensity, 48 h | Potency, µM (doses to about 46.1 µM), usual class: activators | 350,000 compounds, 2.9% hits; further: nearly all actives have a fitted effect of over 50% in size
SW480 rereplic: inducers of DNA re-replication in SW480 colon cancer cells; SW480 DNA re-replication, Hoechst DNA content imaging, 48 h; Potency, µM (doses to about 46.1 µM), most hits filed as activators; 340,000 compounds, 1.8% hits; AID 624297; further: nearly all actives have a fitted effect of over 55% in size
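250 cells/well; 23 nL cpd via pin tool; 48 hr, 37 C, 5% CO2; Hoechst 40 min; imager read of total nuclear intensity, ex 405/em 500-530 nm.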
KB-3-1 cytotox: kills parental KB-3-1 adenocarcinoma cells. KB-3-1 viability, CellTiter-Glo ATP luminescence, 72 h. Potency, µM (doses to about 46.1 µM), usual class: cytotoxic. 400,000 compounds, 1.4% hits. AID 1347075; further: nearly all actives have a fitted effect of over 60% in size
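Parental KB-3-1 viability, qHTS format: 72 h compound exposure, 37 °C; CellTiter-Glo; media-only wells and DMSO plates as controls; concentration-effect fits on corrected data.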
Numbers stand for hits; - = inactive; ? = inconclusive; . = no result shown; ! = repeats disagree; [ ] = dose if it differs, or a comment. Unless noted, the call rests on the fitted dose curve; in most records, active means well fitted curve in the direction sought with a large enough effect; inconclusive means small, poorly fitted or top-dose-only effect, or another doubt; inactive means no such curve, though single readings can be large; an effect the other way counts as inactive or inconclusive.

SMILES	PINK1 expr mod	ALOX12 inh	KB-V1 cytotox	MCF10A rerep	SW480 rereplic	KB-3-1 cytotox
CCCCn1c(N)c(N(Cc2ccccc2OC)C(=O)C(C)Oc2ccc(F)cc2)c(=O)[nH]c1=O (stereo unspecified)	-	-	-	-	-	-
O=C1c2c(-c3ccc(Br)cc3)noc2CCN1Cc1cn(-c2ccc(Cl)cc2)nn1	.	-	18µM	.	.	21µM
O=C(c1ccccc1)N1CCC2(CC1)COc1ccccc1CN2	.	-	.	.	.	.
Cc1onc(-c2ccccc2Cl)c1C(=O)N1CCN(c2ccccc2)CC1	-	-	21µM	-	-	-
COc1ccccc1C(=O)NCCC(=O)NCCOc1ccccc1	-	-	-	-	-	-
COc1cccc(NC(=O)CN(C)C(=O)c2cc(-c3ccco3)nc3ccccc23)c1	-	?	-	-	-	-
CCC1(OC(=O)CN(C)C)C(=O)OCc2c1cc1n(c2=O)Cc2cc3c(N)cccc3nc2-1 (stereo unspecified)	-	.	2.9µM	-	?	?
O=[N+]([O-])c1ccc(NC(=S)NCCc2ccc(F)cc2)cc1	?	?	-	10µM	?	?
CCN1CCN(C(=O)c2cc(COc3ccc4ncccc4c3)on2)CC1	-	-	16µM	-	-	-
COc1ccccc1N1CCN(C(=O)c2ccc3ncsc3c2)CC1	-	-	12µM	21µM	16µM	5.2µM
CN(C)S(=O)(=O)c1ccc(N2CCOCC2)c(C(=O)N2CCCc3ccccc32)c1	.	-	.	.	.	.
CNC(=S)Nc1ccc(C23CC4CC(CC(C4)C2)C3)cc1	?	45µM	-	?	?	-
Cc1cc(C)c(CN2CCC3(CC2)Cc2ccccc2CNC3=O)c(C)c1	.	-[6.33 µM]	.	.	.	.
O=C(COc1ccc2ccc(=O)oc2c1)NC(=O)NC1CCCCC1	.	-	.	.	.	.
CCOc1ccccc1NC(=O)c1oc2ccccc2c1NC(=O)C1CCCO1 (stereo unspecified)	-	-	21µM	-	-	-
CCN(Cc1ccc(C(N)=O)cc1)C1CCCC1	.	-	.	.	.	.
COC(CNC(=O)Cc1c(C)nc2cc(-c3ccccc3)nn2c1C)OC	.	-	.	.	.	.
CCOC(=O)c1ccc(NC(=O)Cn2nc(SC)c(S(=O)(=O)c3ccc(Cl)cc3)c2N)cc1	18µM	?	?	.	.	?
CC(=O)C1=C(O)C(=O)N(c2nccs2)C1c1ccccc1 (stereo unspecified)	-	8.9µM	-	-	-	-
COC(=O)C(=O)CC(=O)c1ccc(C)s1	.	-	.	.	.	.
CCOc1ccc(OCC)c(NC(=O)C2CCCN(c3ncccn3)C2)c1 (stereo unspecified)	-	-	-	-	-	-
COc1ccccc1NC1=C(Cl)C(=O)N(c2ccccc2)C1=O	-	-	-	-	10µM	-
CC(=O)c1ccc(Oc2nc(C)nc3c2oc2ccccc23)cc1	-	-	-	.	.	18µM
CCCCc1c(-c2ccccc2F)ncn1CCc1ccccc1OC	?	?	15µM	.	.	?
CCN(Cc1ccccc1)C(=S)Nc1cc(C(=O)OC)ccc1C(=O)OC	-	-	14.6µM	-	-	-
SMILES	PINK1 expr mod	ALOX12 inh	KB-V1 cytotox	MCF10A rerep	SW480 rereplic	KB-3-1 cytotox
CCn1c(O)c(N=NC(=O)c2cccs2)c2ccccc21	-	-	9.2µM	-	-	?
Cc1oc(-c2cccs2)nc1CC(=O)Nc1ccc(F)c(F)c1F	.	-	.	.	.	.
COc1ccc(-c2c[n+]3c4n2CCCCC4=C(c2ccc(Br)cc2)C3)cc1	?	-	-	?	-	-
O=C(NCc1ccccc1)[C@]1(C(F)(F)F)C[C@H](CCc2ccccc2)CCCO1	-	?	-	1.8µM	-	-
O=C(/C=C/c1ccc(-c2ccccc2Cl)o1)c1ccc2ccccc2c1	.	1µM	.	.	.	.
CC(C)CNC(=O)c1nc(-c2ccc3cc[nH]c3c2)no1	.	-	.	.	.	.
Cc1noc(/C=C/c2nn(C)cc2Cl)c1[N+](=O)[O-]	-	-	?	21µM	?	?
CC(C(=O)Nc1ccccc1C#N)N(C)Cc1ccccc1N1CCCCC1 (stereo unspecified)	.	-	.	.	.	.
C=CCn1c(NCCN(C)C)nc2c1c(=O)[nH]c(=O)n2C	.	-	.	.	.	.
